The record followed here is PubChem BioAssay AID1259309 (ICCB-Longwood Screening Facility, Harvard Medical School, 2017).

In all, about 330,000 compounds went through this assay and about 1,800 (0.55%) were called active. Cut-off read from the data, not from the text of the source: active = growth inhibition above about 68%; inactive = the rest. The sample as a whole holds a higher share of actives than the screen did.

The experiment in a line: growth inhibition of ugtP-null S. aureus, primary screen, RN4220 ugtP deletion, OD600 (AID 1259309).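 Note: plate controls were untreated wells for no effect and antibiotic for full effect.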 The settings on record: 16 h, active compounds read high.
On to `COC(=O)c1ccc(SCc2ccccc2)nc1`, for which the growth inhibition is 3.84% (inactive).

As to `Cc1nc2cc(NC(=O)CSc3nc4c(C)cccc4cc3C#N)ccc2s1`, the growth inhibition is 96.5% (active).

Turning to `O=C(CCl)N(Cc1cccc([N+](=O)[O-])c1)c1cccc(Cl)c1`, the growth inhibition was 97.8% (active).

As to `CC1CN(C(C)CO)C(=O)Cc2cc(NC(=O)C3CC3)ccc2OC1CN(C)Cc1ccc(Oc2ccccc2)cc1` (stereo unspecified), the growth inhibition is 9.46% (inactive).

As to `Cc1c(CN2CCC(CO)(CCOc3ccccc3)CC2)[nH]c2ccc(Cl)cc12`, the growth inhibition was 95.4% (active).

`COc1ccc(-c2nc(N)ncc2-c2ccc(Cl)cc2)c(O)c1`: the growth inhibition was -8.46% (inactive).

Turning to `c1ccc(C2C3CN(Cc4cccnc4)C(c4ccccc4)C34CC2(c2ccccc2)C4)cc1` (stereo unspecified), the growth inhibition was 0.638% (inactive).

In the case of `COc1ccc(Cl)cc1NC(=O)CN(C)C(=O)c1cc2ccccc2cc1OC`, the growth inhibition is -3.53% (inactive).

`CC(C)NC(=O)N(C)CC1Oc2ccc(NC(=O)Nc3ccc(C(F)(F)F)cc3)cc2CC(=O)N(C(C)CO)CC1C` (stereo unspecified): the growth inhibition was -1.09% (inactive).

For the molecule `CC(C)CC(=O)NC(=S)Nc1ccc(F)cc1F`, the growth inhibition was 86.4% (active).

With `ON=Cc1ccc(OCc2ccccc2)c(Br)c1`, the growth inhibition is 1.91% (inactive).

As to `COc1ccc(C2CC(=O)C=C(c3ccc4ccn(C)c4c3)C2)cc1` (stereo unspecified), the growth inhibition was 4.99% (inactive).

For the molecule `CNC(=S)NN=Cc1c(C(=O)OC)cnn1-c1ccc(F)cc1F`, the growth inhibition is 2.84% (inactive).

For the molecule `Cc1ccc(OCC(=O)NN=Cc2ccc3c(c2)OCO3)cc1C`, the growth inhibition is -11% (inactive).

On to `C#CCOCCOCCOCCNc1nc(N2CCN(C(=O)C(CCCCN)n3cc(CCCC)nn3)CC2)nc(N2CCN(C(=O)C(C(C)CC)n3cc(CCCN=C(N)N)nn3)CC2)n1` (stereo unspecified), for which the growth inhibition is 11.2% (inactive).

In the case of `O=C(O)CS/C(=C\c1ccc(F)cc1)c1nc2ccccc2s1`, the growth inhibition was -0.309% (inactive).

Take `O=C(CC(O)(C(F)(F)F)C(F)(F)F)Nc1ccc(Cl)c(Cl)c1`: the growth inhibition is 100% (active).

Turning to `O=C(C(=NO)n1cncn1)c1ccc(Cl)cc1Cl`, the growth inhibition was 18.1% (inactive).

With `NC(=O)C(=O)NN=Cc1cccc(C(F)(F)F)c1`, the growth inhibition was 6.69% (inactive).

For the molecule `O=c1c2ccccc2nc(-c2ccco2)n1-c1ccc(Br)cn1`, the growth inhibition was 11.8% (inactive).

For the molecule `Cc1ccc(-c2csc(-c3c[nH]c4ccccc34)n2)cc1`, the growth inhibition was 89.5% (active).

Consider `Cn1cc(Cl)c(C(=O)NNC(=S)Nc2cccc(Cl)c2)n1`, for which the growth inhibition was -5.85% (inactive).

For the molecule `Cc1ccc(OC(=O)c2ccccc2C(=O)OCC(F)(F)C(F)F)cc1`, the growth inhibition was 14.2% (inactive).

In the case of `Cc1ccccc1N/C(SCc1ccc(Cl)cc1)=C(/C#N)C(N)=O`, the growth inhibition is 84.4% (active).

Turning to `CC(=NOC(=O)c1ccc(F)cc1)c1sc(-c2ccccc2)nc1C`, the growth inhibition was -1.32% (inactive).

For `Cc1ccc(C=NNC(=O)CSc2nc3ccccc3n2C)s1`, the growth inhibition is 0.402% (inactive).

Turning to `COc1ccc(CNC(=O)Cc2ccc(-c3ccccc3)cc2)cc1OC`, the growth inhibition is -1.11% (inactive).

Take `Cc1cccc(NC(=O)c2ccc([N+](=O)[O-])o2)c1`: the growth inhibition was 21.9% (inactive).

Turning to `O=C(Nc1ccccc1)Oc1cccc2cccnc12`, the growth inhibition was 99.7% (active).

For the molecule `COc1ccc(C=NNC(=O)c2cc[n+]([O-])cc2)cc1`, the growth inhibition is 2.45% (inactive).

For `COc1ccc(/C=C\C(=O)Oc2cccc(C=NNC(=O)Cc3ccc(OC)c(OC)c3)c2)cc1`, the growth inhibition was 28.2% (inactive).

Turning to `Cc1cc([N+](=O)[O-])cc(C=NNC(=O)C2COc3ccccc3O2)c1O` (stereo unspecified), the growth inhibition was 9.3% (inactive).

As to `CCN(CC)CCCSc1nc2ccccc2s1`, the growth inhibition is 5.71% (inactive).

Regarding `CCOC1OC(C(=O)N2CCOCC2)=CC(c2ccc3c(c2)OCO3)C1CCCO` (stereo unspecified), the growth inhibition was 2.32% (inactive).

`Cc1ccccc1NC(=S)NC(=O)Cc1ccc(Cl)cc1`: the growth inhibition is 67% (inactive).

As for `COc1c(N2CCN(C(=S)Nc3ccccc3F)C(C)C2)c(F)cc2c(=O)c(C(=O)O)cn(C3CC3)c12` (stereo unspecified), the growth inhibition was 100% (active).

Take `COc1ccc(-c2cnnc(NN=Cc3ccc(OC)c(OC)c3)n2)cc1`: the growth inhibition was -0.988% (inactive).

`COc1ccc2c(c1OC)CN1CCc3cc4c(cc3C1C2O)OCO4` (stereo unspecified): the growth inhibition was 15.5% (inactive).

Turning to `CCOc1ccc(-c2cc(C)[n+](CCN(CC)CC)c(-c3ccc(OCC)cc3)c2)cc1`, the growth inhibition is 97.1% (active).

For `CCOc1ccc2ccccc2c1C=NNC(=O)CNC(=O)C(c1ccccc1)c1ccccc1`, the growth inhibition is 22.4% (inactive).

Take `Cc1ccc(C=NNC(=O)CSc2nc3ccccc3c(=O)n2-c2ccccc2)s1`: the growth inhibition is -33.9% (inactive).

As to `COc1ccc(CN(Cc2ccc(OC)cc2)C(=O)c2cccs2)cc1`, the growth inhibition is 43.4% (inactive).

`COC(=O)c1cc(OC)ccc1-c1ccc(OC)cc1`: the growth inhibition is 24.4% (inactive).

`N#CC(=NNc1cc(Cl)cc(Cl)c1)c1nnc2n1CCCCC2`: the growth inhibition was -12% (inactive).

As for `N#CC(=NNc1ccc(Cl)cc1)C(=N)N1CCCCC1`, the growth inhibition is -11.7% (inactive).

For the molecule `CC1COc2ccccc2N1C(=O)c1ccc(F)cc1` (stereo unspecified), the growth inhibition was -0.431% (inactive).

In the case of `Cc1ccc2nc(NN=Cc3ccccc3C#N)nc(-c3ccccc3)c2c1`, the growth inhibition is 11.2% (inactive).

For `Cc1nc2cc(NC(=O)Nc3cccc(F)c3)ccc2n1C`, the growth inhibition was -1.04% (inactive).

For the molecule `CC(=NNC(=O)c1ccco1)c1ccc(NC(=O)C(F)(F)F)cc1`, the growth inhibition was 0.661% (inactive).

For the molecule `Cc1cc(SCC(=O)NN=Cc2ccc(O)c(O)c2)nc2ccccc12`, the growth inhibition was -2.24% (inactive).

Take `NC(=O)N1CCCC1C(=O)Nc1ccc(Cl)c(Cl)c1` (stereo unspecified): the growth inhibition was 3.8% (inactive).

Turning to `Cc1ccc(O)c(-c2cc(C(=O)Nc3c(C)n(C)n(-c4ccccc4)c3=O)[nH]n2)c1`, the growth inhibition is 2.72% (inactive).

In the case of `COc1ccccc1C(=O)NC(=S)Nc1ccccc1N1CCCCC1`, the growth inhibition is 93.3% (active).

In the case of `O=C(NC1CC(=NO)c2cc3c(cc21)OCO3)C(F)(F)F` (stereo unspecified), the growth inhibition is 3.72% (inactive).

For the molecule `COc1ccccc1C(=O)NCC(=O)OCC(=O)Nc1nnc(-c2ccccc2)o1`, the growth inhibition is -1.67% (inactive).

`COc1cc(NS(=O)(=O)c2ccc(NC(=O)c3ccc([N+](=O)[O-])cc3)cc2)ncn1`: the growth inhibition is 2.78% (inactive).

Regarding `O=C(CC1CC=CCC(Cc2ccc(F)cc2)C(=O)OCC(Cc2ccccc2)NC1=O)NC(CO)Cc1ccccc1` (stereo unspecified), the growth inhibition was 5.86% (inactive).

Consider `O=C(NN=Cc1cccnc1)C1CC1(c1ccccc1)c1ccccc1` (stereo unspecified), for which the growth inhibition is 9.47% (inactive).

Consider `CC1=CC(=C(C#N)c2nc3ccccc3s2)C=C(C)N1c1ccc(F)cc1F`, for which the growth inhibition was 3.53% (inactive).

As to `c1ccc2c(CNn3cnnc3)cccc2c1`, the growth inhibition was 4.79% (inactive).

Turning to `CCc1ccc2c(c1)C1(NN=C(c3ccccc3)S1)C(=O)N2` (stereo unspecified), the growth inhibition is 95.8% (active).
